Data from PubChem BioAssay AID602127 (Broad Institute, 2011).
Potency and affinity values are given separately. Activity calls are given as the source filed them.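 How the source made its calls: active means every repeat test judged active, meaning a falling signal with potency within twice the top valid dose; inconclusive means repeat tests disagree on the call; inactive means every repeat test inactive, including signal moving upward.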

What follows are compounds tested against Cyclin-dependent kinase 2 (Homo sapiens) (UniProt P24941) (assay: CDK2 kinase inhibitors, off-target check, dose response, selectivity assay for Dyrk1A inhibitor project, biochemical, cherry-picked samples (AID 602127)). Details: CDK2/cyclin A kinase, ADP-Glo luminescence, 60 min; series mostly up to 10 µM.

outcome, inactive:
c1cc(-c2ccc3c(c2)OCO3)nc(Nc2ccc3c(c2)OCO3)n1
CCN1CCN(Cc2ccc(NC(=O)c3ccc(C)c(NC(=O)N4CCNC4=O)c3)cc2C(F)(F)F)CC1
Brc1ccc(CNc2nccc(-c3ccc4c(c3)OCO4)n2)cc1Br
CCCNc1ncnc2ccc(-c3ccc4c(c3)OCO4)cc12
Clc1cc(Cl)cc(CNc2cc(-c3ccc4c(c3)OCO4)ncn2)c1
Clc1ccc(CNc2cc(-c3ccc4c(c3)OCO4)ncn2)cc1
CCOC(=O)c1ccc(-c2ccc3ncnc(NCc4ccc(C)o4)c3c2)o1
Cc1noc(NS(=O)(=O)c2ccc(NC(=O)c3oc4ccc(F)cc4c3C)cc2)c1C
COc1ccc(-c2cc(NCCc3ccncc3)n3ncnc3n2)cc1
Fc1cccc(Nc2nc(-c3ccncc3)nc3ccccc23)c1
Cc1nc(NC(=O)c2ccccc2)sc1-c1csc(NCc2ccco2)n1
c1nc(NCC2CCCC2)c2cc(-c3ccc4c(c3)OCO4)ccc2n1
COc1ccc2c(Cl)c(C(=O)NCc3ccco3)sc2c1
CCN(Cc1cccs1)c1ncnc2ccc(-c3ccc4c(c3)OCO4)cc12
Cc1nc(CN(C)c2ncnc3ccc(-c4ccc5c(c4)OCO5)cc23)cs1
Cc1noc(CN(C)c2ncnc3ccc(-c4ccc5c(c4)OCO5)cc23)n1
CCCC(=O)Nc1nc(-c2ccc3c(c2)OCCO3)cs1
Clc1ccc(CNc2nccc(-c3ccc4[nH]ncc4c3)n2)cc1Cl
